Measured values: PubChem BioAssay AID651551 (Sanford-Burnham Center for Chemical Genomics, 2012)

These compounds were tested against PEG-3 (UniProt Q6IN02) (assay: GAPDH versus PEG-3 reporter suppression – cell-based, luminescence, counter-screen for PEG-3 promoter inhibitor project, SAR follow-up (AID 651551)). Settings: HeLa PEG-Prom / GAPDH luciferase reporter, 6 or 24 h, run 3, 6 h; at 99 µM (top of the series).

Question: Which inhibition % (higher = more inhibition) does the source give for `O=C(Nc1nc(-c2ccccc2)cs1)c1nn(-c2ccccc2)c(=O)c2ccccc12` here?
Answer: 11.7%

Question: For `Cc1nc(NC(=O)c2ccccc2)sc1-c1csc(Nc2ccccc2)n1`, which inhibition % (higher = more inhibition) is on record?
Answer: 27%

Question: Which inhibition % (higher = more inhibition) does the source give for `COCCCNC(=O)c1ccc(Cn2c(=O)c3ccccc3n(Cc3ccccc3C#N)c2=O)cc1` here?
Answer: 12.9%

Question: With `COc1ccc(-n2nc(C(=O)NCC(=O)Nc3ccc(OC)c(OC)c3)c3ccccc3c2=O)cc1` as the compound, how does the inhibition % (higher = more inhibition) read?
Answer: 27%

Question: With `O=C(Nc1nc2ccccc2s1)c1nn(-c2ccccc2)c(=O)c2ccccc12` as the compound, how does the inhibition % (higher = more inhibition) read?
Answer: -12.9%

Question: With `Cc1cc(NC(=O)c2ccccc2C)n(-c2nc3ccccc3[nH]2)n1` as the compound, how does the inhibition % (higher = more inhibition) read?
Answer: 53.8%
